Reference: PubChem BioAssay
The source made the active and inactive calls. Unless noted, the rule behind the calls is not given here.

How the values were obtained:
[1] = resazurin metabolic signal in HepG2 cells – cell-based, resazurin fluorescence, 24 h, PK04 Diversity Set, profiling panel (AID 1172); conditions: HepG2 viability, higher = more signal
[2] = budding yeast growth changes without added modifier – OD600, strain BY4716, 24 h, basal condition, primary screen (AID 1173); conditions: S. cerevisiae BY4716 growth, OD600, 24 h; higher = more signal, called active from +8 up or from −8 down
[3] = viability profiling in MM1S myeloma cells – cell-based, resazurin fluorescence, basal, 24 h, PK04 Diversity Set, profiling panel (AID 1174); conditions: higher = more signal, called active from +8 up or from −8 down;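 note: MM1S multiple myeloma cell line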
[4] = biological target: Dihydroorotate dehydrogenase (quinone), mitochondrial (Plasmodium falciparum (isolate 3D7)) (UniProt Q08210); test: inhibition of P. falciparum DHODH – biochemical, C-terminal His tag, absorbance 600 nm, primary screen (AID 1175); conditions: PfDHODH enzyme, DCIP absorbance 600 nm; higher = more signal, called active from +8 up or from −8 down;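 note: recombinant parasite enzyme with a five histidine tag at its C terminus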
[5] = inhibition of PAO1 biofilm formation – strain PAO1, LB-PBS medium, absorbance 600 nm, primary screen (AID 1176); conditions: P. aeruginosa PAO1 growth/biofilm, A600, 12 h; higher = more signal
[6] = growth modulation of vineyard yeast isolate – strain RM11-1a, OD600, basal, 24 h, primary screen (AID 1177);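 note: cultures grown under basal conditions with no added stressor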; conditions: S. cerevisiae RM11-1a growth, OD600, 24 h; higher = more signal, called active from +8 up or from −8 down
[7] = growth of efflux-deficient E. coli DRC39 – strain DRC39, OD650, 24 h, E. coli filamentation inducers, primary screen (AID 1178);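 note: growth measured as culture turbidity by optical density at 650 nm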; conditions: E. coli DRC39 acrAB, higher = more signal, called active from +8 up or from −8 down
[8] = growth of efflux-deficient E. coli DRC39 – strain DRC39, OD650, 48 h, E. coli filamentation inducers, primary screen (AID 1179);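 note: screen aims at cell division blockers that make cells filament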; conditions: E. coli DRC39 delta-acrAB growth, higher = more signal, called active from +8 up or from −8 down
[9] = viability profiling in RPMI8226 myeloma cells – cell-based, resazurin fluorescence, basal, 24 h, PK04 Diversity Set, profiling panel (AID 1180); conditions: higher = more signal;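 note: RPMI8826 multiple myeloma cell line at 5000 cells per well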
[10] = biological target: E3 ubiquitin-protein ligase XIAP (Homo sapiens) (UniProt P98170); test: small molecules binding XIAP protein – biophysical, small-molecule microarray, fluorescence 635 nm, primary screen (AID 1181); conditions: higher = more signal;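 note: score merges 667 nm emission and signal to noise over triplicate slides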
[11] = system: XIP peptide (Xip251-270) binding; test: XIP fragment 251-270 binding compounds – biochemical, small-molecule microarray, fluorescence 635/667 nm, 0.1 µg/mL protein, primary screen (AID 1182); conditions: fluorescent protein binding, 635 nm, higher = more signal, called active from +8 up or from −8 down
[12] = system: XIP peptide (Xip251-270); test: compounds binding XIP fragment 251-270 – biochemical, small-molecule microarray, fluorescence 635/667 nm, 0.5 µg/mL protein, primary screen (AID 1183); conditions: fluorescence 635 nm, higher = more signal
[13] = blood-stage malaria parasite viability loss – strain 3D7, DAPI fluorescence, 100 nL, primary screen (AID 1184);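 note: parasites grown inside human red blood cells in medium with human serum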; conditions: P. falciparum 3D7 growth, 3 d, higher = more signal
[14] = biological target: Homeobox protein Hox-A13 (Mus musculus) (UniProt Q62424); test: disruptors of Hoxa13 oligonucleotide interaction – biochemical, fluorescence polarization, labeled oligonucleotide, primary screen (AID 1185); conditions: Hoxa13:DNA binding, 15 min, higher = more signal, called active from +8 up or from −8 down
[15] = blockers of DNA damage checkpoint Chk1 activation – imaging, HeLa, hydroxyurea, phospho-Chk1 antibody, percent positive cells, primary screen (AID 1186); conditions: hydroxyurea-induced phospho-Chk1 immunofluorescence imaging, higher = more signal
[16] = blockers of DNA damage checkpoint Chk1 activation – imaging, HeLa, hydroxyurea, phospho-Chk1 nuclear intensity, primary screen (AID 1187); conditions: hydroxyurea-induced phospho-Chk1 immunofluorescence imaging, higher = more signal

Sequence of E3 ubiquitin-protein ligase XIAP (Homo sapiens) (P98170 whole entry, looked up, the tested form may be a part): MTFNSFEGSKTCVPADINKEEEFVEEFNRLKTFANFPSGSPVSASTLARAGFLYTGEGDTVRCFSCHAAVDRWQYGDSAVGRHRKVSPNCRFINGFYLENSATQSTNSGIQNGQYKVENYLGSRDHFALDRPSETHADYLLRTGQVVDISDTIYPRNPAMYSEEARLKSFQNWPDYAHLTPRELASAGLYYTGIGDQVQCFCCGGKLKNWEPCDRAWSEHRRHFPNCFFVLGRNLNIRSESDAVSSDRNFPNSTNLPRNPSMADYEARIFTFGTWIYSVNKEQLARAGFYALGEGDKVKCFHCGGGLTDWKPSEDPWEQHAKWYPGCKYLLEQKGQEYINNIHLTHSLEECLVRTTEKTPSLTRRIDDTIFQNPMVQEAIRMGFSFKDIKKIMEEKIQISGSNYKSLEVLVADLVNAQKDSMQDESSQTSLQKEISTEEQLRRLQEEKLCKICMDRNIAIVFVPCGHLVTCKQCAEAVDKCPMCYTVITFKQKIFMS
Sequence of Dihydroorotate dehydrogenase (quinone), mitochondrial (Plasmodium falciparum (isolate 3D7)) (Q08210 whole entry, looked up): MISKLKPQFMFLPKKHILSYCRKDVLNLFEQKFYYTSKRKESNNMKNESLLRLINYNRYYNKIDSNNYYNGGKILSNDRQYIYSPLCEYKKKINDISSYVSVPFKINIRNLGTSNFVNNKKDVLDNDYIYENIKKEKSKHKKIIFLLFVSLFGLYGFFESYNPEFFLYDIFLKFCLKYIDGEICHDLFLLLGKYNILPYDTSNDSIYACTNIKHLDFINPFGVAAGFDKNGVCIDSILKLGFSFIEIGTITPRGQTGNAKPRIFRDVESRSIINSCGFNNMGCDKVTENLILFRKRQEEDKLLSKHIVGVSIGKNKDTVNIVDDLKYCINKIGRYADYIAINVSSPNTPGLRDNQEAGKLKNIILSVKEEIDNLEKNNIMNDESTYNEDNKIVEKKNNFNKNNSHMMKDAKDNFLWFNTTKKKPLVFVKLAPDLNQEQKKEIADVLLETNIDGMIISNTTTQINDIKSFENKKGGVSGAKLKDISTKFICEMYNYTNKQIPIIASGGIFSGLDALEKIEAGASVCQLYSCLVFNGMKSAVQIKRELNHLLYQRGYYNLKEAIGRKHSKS
Sequence of Homeobox protein Hox-A13 (Mus musculus) (Q62424 whole entry, looked up): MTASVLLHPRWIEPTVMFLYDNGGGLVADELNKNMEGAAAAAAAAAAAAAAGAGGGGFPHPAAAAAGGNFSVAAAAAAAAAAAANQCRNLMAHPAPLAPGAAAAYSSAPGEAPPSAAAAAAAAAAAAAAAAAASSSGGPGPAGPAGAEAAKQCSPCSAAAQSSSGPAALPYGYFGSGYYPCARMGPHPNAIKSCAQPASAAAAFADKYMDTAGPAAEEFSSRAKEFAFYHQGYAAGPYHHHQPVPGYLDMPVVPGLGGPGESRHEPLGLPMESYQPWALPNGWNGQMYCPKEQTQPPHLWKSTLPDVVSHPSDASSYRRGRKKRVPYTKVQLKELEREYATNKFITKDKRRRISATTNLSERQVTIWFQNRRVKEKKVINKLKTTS

C=CCN(Cc1ccccc1)C(=O)C(c1cccs1)N(C(=O)/C=C\C(=O)O)c1ccc(CCOCCO)cc1 (configuration not stated)
z-score [1]: -0.552
z-score [2]: 0.25 (inactive)
z-score [3]: 0.222 (inactive)
composite z-score [4]: -1.54 (inactive)
z-score [5]: 0.742 (inactive)
z-score [6]: -1.18 (inactive)
z-score [7]: 0.368 (inactive)
z-score [8]: 0.651 (inactive)
z-score [9]: 0.424
composite z-score [10]: -0.249
composite z-score [11]: -0.524 (inactive)
composite z-score [12]: 0.625
z-score [13]: 0.155
z-score [14]: 0.12 (inactive)
z-score [15]: -1.25 (inactive)
z-score [16]: -0.565 (inactive)

CC(C)(C)OC(=O)CC[C@@]1(C(=O)N2CCCCC2)N=C(c2ccc(OCCCO)cc2)O[C@@H]1c1ccccc1
z-score [1]: 0.426
z-score [2]: -0.563 (inactive)
z-score [3]: -0.76 (inactive)
composite z-score [4]: -0.159 (inactive)
z-score [5]: 0.935 (inactive)
z-score [6]: 0.262 (inactive)
z-score [7]: -0.174 (inactive)
z-score [8]: -1.53 (inactive)
z-score [9]: 0.0487
composite z-score [10]: 0.138
composite z-score [11]: 0.671 (inactive)
composite z-score [12]: 0.267
z-score [13]: -2.03
z-score [14]: -5.06 (inactive)
z-score [15]: -0.102 (inactive)
z-score [16]: -0.0985 (inactive)

CCC(CC)C(O)C1C=CC2C(=O)N(c3ccccc3)C(=O)C2N1Nc1ccccc1 (configuration not stated)
z-score [1]: 1.48
z-score [2]: -1.61 (inactive)
z-score [3]: 0.33 (inactive)
composite z-score [4]: 0.246 (inactive)
z-score [5]: 2.07 (inactive)
z-score [6]: -0.166 (inactive)
z-score [7]: 0.55 (inactive)
z-score [8]: 0.503 (inactive)
z-score [9]: 0.0861
composite z-score [10]: 0.212
composite z-score [11]: 0.285 (inactive)
composite z-score [12]: 0.816
z-score [13]: 0.0789
z-score [14]: -3.76 (inactive)
z-score [15]: 0.263 (inactive)
z-score [16]: 0.0193 (inactive)

CCCC[C@H]1C[C@@H]1[C@@H]1N(P(=O)(c2ccccc2)c2ccccc2)C[C@@](O)(c2ccccc2)CC12CC2
z-score [1]: 2.63
z-score [2]: -0.763 (inactive)
z-score [3]: 1.07 (inactive)
composite z-score [4]: -0.244 (inactive)
z-score [5]: 0.122 (inactive)
z-score [6]: 0.781 (inactive)
z-score [7]: -0.446 (inactive)
z-score [8]: -0.412 (inactive)
z-score [9]: -1.79
composite z-score [10]: 0.0447
composite z-score [11]: -0.0646 (inactive)
composite z-score [12]: -0.0749
z-score [13]: -1.22
z-score [14]: -2.37 (inactive)
z-score [15]: 0.0682 (inactive)
z-score [16]: 0.228 (inactive)

O=C1OCC=C[C@H]2OC34C=CCN(CCN5CCOCC5)C(=O)[C@H]3N(CCO)C(=O)[C@@H]4[C@@H]12 (some centres not stated)
z-score [1]: 0.226
z-score [2]: -0.0819 (inactive)
z-score [3]: -0.176 (inactive)
composite z-score [4]: -0.424 (inactive)
z-score [5]: -0.608 (inactive)
z-score [6]: -0.31 (inactive)
z-score [7]: -0.533 (inactive)
z-score [8]: -0.385 (inactive)
z-score [9]: -0.386
composite z-score [10]: -0.28
composite z-score [11]: 0.218 (inactive)
composite z-score [12]: 0.775
z-score [13]: 0.703
z-score [14]: -5.02 (inactive)
z-score [15]: -0.474 (inactive)
z-score [16]: -0.371 (inactive)

O=C1OCC=C[C@H]2OC34C=CCN(Cn5nnc6ccccc65)C(=O)[C@H]3N(CCCCCO)C(=O)[C@@H]4[C@@H]12 (some centres not stated)
z-score [1]: 0.0883
z-score [2]: 0.21 (inactive)
z-score [3]: -0.0233 (inactive)
composite z-score [4]: -1.24 (inactive)
z-score [5]: 0.193 (inactive)
z-score [6]: -0.273 (inactive)
z-score [7]: -0.293 (inactive)
z-score [8]: -0.571 (inactive)
z-score [9]: -0.0297
composite z-score [10]: 0.515
composite z-score [11]: 0.537 (inactive)
composite z-score [12]: 0.193
z-score [13]: -0.133
z-score [14]: -3.27 (inactive)
z-score [15]: -0.288 (inactive)
z-score [16]: -0.398 (inactive)

C=CC[C@]12N=C(c3ccc(OCCCO)cc3)O[C@H]1c1ccccc1N(CCS(=O)(=O)c1ccccc1)C2=O
z-score [1]: 1.49
z-score [2]: -0.298 (inactive)
z-score [3]: -1.58 (inactive)
composite z-score [4]: 0.0191 (inactive)
z-score [5]: -0.0988 (inactive)
z-score [6]: 1.05 (inactive)
z-score [7]: 0.611 (inactive)
z-score [8]: -0.0546 (inactive)
z-score [9]: -0.585
composite z-score [10]: -0.271
composite z-score [11]: 3.59 (inactive)
composite z-score [12]: 0.708
z-score [13]: -1.57
z-score [14]: -2.59 (inactive)
z-score [15]: -0.382 (inactive)
z-score [16]: -0.315 (inactive)
